Data: the supplement of paper PMC6555819

Tested on: VDR:RXRa (NR concentration 270 nM, RXRa partner concentration 90 nM)
Assay: PBM binding z-score (relative to random genomic background probes); higher = stronger binding; sequences stand for … in GC…GCGATTGACAGCGTAGAATGAAGG
Description: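 Protein-binding microarray (Agilent 4x180K custom design, double-stranded 60-nt probes: 5' GC cap, 34-nt variable region, 24-nt constant primer region; full probe sequence given). Purified or IVT nuclear receptor:RXRα heterodimers (3:1 NR:RXRα, mostly 270:90 nM) or homodimers were incubated for 1 h in PBS with 2% milk and no ligand, then detected with Alexa488 antibodies. Fluorescence from o1-orientation probes (~5 replicates averaged) was converted to z-scores against 500 random hg19 background probes. Variable regions are seed direct-repeat (DR0–DR5) sites, all their single-nucleotide variants and half-site ablations.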

| Sequence | PBM binding z-score |
| --- | --- |
| AGAATGTGGTTATTAAGATCAGGGAATTGCGGTC | 0.251 |
| GATACCGGGTCAGCTAGAGGCCAGAGTATGGAAA | 2.26 |
| GCTCGGAGGACACGGTCAGAGCTTTGTCCGTAGA | -0.792 |
| GCGACTGCGGCATCAGCAGGTTACCATAACTTAA | -0.5 |
| CTCGAAAGGTCGGATGAGGTGAGTATACGGATAA | 2.74 |
| ACTAGCAGGCCAAGGGTCACCCAAGATTAGTCCG | 3.3 |
| CCAGACAGGGGAAAGGTAACTCAGTCTGGTACGC | -0.0821 |
| ATCAAAAGGTCGACGAGGTGAGTATACACCGTTT | 5.4 |
| AATACAGGGTCATCGTTGGCCAGAGTACGCACAG | 5.13 |
| CGTCAAAGTTAAACTAAGGTAACGTAAAGCACGC | 0.371 |
| CGAACTAGGTCAGAACAGGACAGTGAGGGATGAT | 0.739 |
| CGTCCAAGGTCATCGGAGGTCAGTGAAGACAGAT | 7.04 |
| TCTCGGAGGAGACGAAAGGTCAGAGCTCGACATC | 1.87 |
| CCTAGTTGGTTAGGAGGTCACACACCGGATATGA | 3.56 |
| TCGAGTAGGTTAGAGGCATTCAGAATGGCGTCGA | -0.327 |
| CCTATAAGTTGACCATAAGGGCAACCGAAGCTCG | 1.06 |
| CGTCCAAGTTCAAGGTAACGTAACAGAAAGCAGC | 2.45 |
| CGAACTAGGTCATTGACAGGACAGTGTATAGTAA | 2.05 |
| TAGCCTAGGTGATGGGCCAGTATACCACGCGAAC | -0.726 |
| CGTCCAAGGTCAAAGGTCAGTGTAGAGATGACGG | 6.6 |

| Sequence | PBM binding z-score |
| --- | --- |
| GCAGACAGGTGACACGCAGGTAACTCAGGGTGGC | -0.517 |
| ATCTCGAGGTAAAAGTTCAGTGAATCCCGAGGAT | 1.7 |
| TTACCAAGGTGAAAGGTCGTTGATGCACGCCTTG | 3.14 |
| ATATGTAGGTTACATCAGGGTCATTCAGGCTATG | 5.14 |
| CGAACTAGGTCACAACAGGACAGTGAAGGATGAT | 2.16 |
| TCTAGCAGGCCAGAAGGTCACTCAAGAGGTACGG | 2.16 |
| CAAACTAGGTAACCGGAAGGTCAAAGTCCGCATG | 3.35 |
| TCTACAGGGTCAAAGGCCAGAGTACGAATGTCGA | 4.56 |
| CTCGAAAGATCGTGCTCAGGTGAGTATACCAAAC | -0.291 |
| ACTCGGAGGACAAAGGTCAGACCTACGCCAGTGA | 3.52 |
| CAGCCGAGGTCAGGGCCAGTATAGGAGGAACGTT | 3.64 |
| TCTCGGCGGACACGAAGGTCAGAGCTTTCCAGAG | 0.658 |
| TCTTGTAGACCAGCAGGTTAAGAAAGCTGGCCAA | 0.209 |
| TAGCCTAGGTCTTTGGGCCAGTATAGTACGCATC | -0.592 |
| ACTATTAGTAGACTTAGGGCAACCGATACGACGC | -0.00967 |
| TCTTGTAGATGAAGCAGGTTAAGAAAGCCTGAGT | 0.456 |
| ATATGTACGTTAGCTGGGGTCATTCAGACTAGGC | 5.16 |
| TCTAGCATGCCAGAGGGTCACTCAAGAGGTACGG | 1.46 |
| CCTACTGGGCCACGAAAGGTCATTGATTCAGTGA | 4.21 |
| GGAACGAGGGCAAAGTCGATAGCATCTGTCGACG | 0.524 |
